Compound activity from PubChem BioAssay.
Rows were chosen to be rich in hits. Some 2.8% of all compounds tested hit in one or more screens of this group.
FEN1 inhibitor: blocks human flap endonuclease 1. Potency, µM (top dose mostly 114 µM), usual class: inhibitors. P39748. Recombinant FEN1 flap cleavage, fluorescence, 15 min. 390,000 compounds, 0.35% hits; further: nearly all actives have a fitted effect of over 65% in size
Target sequence (P39748 whole entry, looked up): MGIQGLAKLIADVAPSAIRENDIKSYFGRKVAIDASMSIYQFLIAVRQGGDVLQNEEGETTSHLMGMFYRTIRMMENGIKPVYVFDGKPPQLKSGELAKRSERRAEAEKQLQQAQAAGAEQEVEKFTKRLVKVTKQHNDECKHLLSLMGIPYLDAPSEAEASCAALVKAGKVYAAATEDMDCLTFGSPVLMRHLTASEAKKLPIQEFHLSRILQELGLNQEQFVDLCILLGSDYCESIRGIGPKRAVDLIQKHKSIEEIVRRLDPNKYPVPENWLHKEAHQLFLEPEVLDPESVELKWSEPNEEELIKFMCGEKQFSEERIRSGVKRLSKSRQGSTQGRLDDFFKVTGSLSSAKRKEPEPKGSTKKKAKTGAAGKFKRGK
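Potency values derive from four-parameter Hill fits of normalized qHTS data. The reaction used 10 nM FEN1 preincubated 15 min at room temperature with compound, then 50 nM DNA substrate, read at 0 and 15 min.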
POLI inh: DNA polymerase iota (human) inhibition; Q9UNA4; Pol iota fluorescent replication assay, 10 min; Potency, µM (series often up to 115 µM), usual class: inhibitors; 390,000 compounds, 1% hits
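Fluorescent replication assay read twice, at 0 min and 10 min after adding 50 nM (final) substrate. Enzyme (10 nM) and compounds were first incubated 15 min at room temperature; enzyme-free buffer wells were negative controls.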
POLB inh: blocks human DNA polymerase beta activity; P06746; AID 485314; Pol beta primer extension/strand displacement, fluorescence kinetic; 340,000 compounds, 1.3% hits; Potency, µM (series often up to 114 µM), most hits filed as inhibitors
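Preincubation: enzyme (10 nM) with compound, 15 min, RT. Reaction: substrate added to 50 nM final. Reads: 0 and 10 min. Analysis: normalized, Hill fit.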
Pol kappa inh-1: blocks human DNA polymerase kappa activity; purified Pol kappa, fluorescent DNA synthesis assay, 10 min; 400,000 compounds, 0.53% hits; Potency, µM (titrated, usually from 107 µM), hits mostly inhibitors
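First, compounds were pin-transferred onto 10 nM Pol kappa. After 15 min at room temperature, substrate was added to 50 nM final. Fluorescence was then measured kinetically at 0 and 10 min.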
PI5P4Ka inh: PI5P4K alpha (human) kinase inhibition; PI5P4Kalpha enzyme, ADP-Glo luminescence, 60 min; stronger effect = lower value; AID 652105; P48426; max response, %; 330,000 compounds, 1.2% hits; active means max response of -50% or lower; inconclusive means between -30% and -50%; inactive means -30% or higher; further: value at the top dose of about 77 µM
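Luminescence from ADP-Glo served as readout of PI5P4Kalpha activity in a qHTS format. Reaction: enzyme, substrate, compound, ATP at 5 microM final, 60 min at RT.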
Pol eta inh-1: inhibitors of human DNA polymerase eta; recombinant Pol eta, fluorescent DNA replication assay; Potency, µM (titrated, usually from 114 µM), usual class: inhibitors; 390,000 compounds, 1.2% hits
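Pol eta at 10 nM preincubated with compounds 15 min at room temperature; reaction started with fluorescent substrate (50 nM final) and read kinetically at 0 and 10 min.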
TbPGK inh: validation of Trypanosoma brucei phosphoglycerate kinase inhibitors; shares compounds with Pol kappa inh-1; TbPGK coupled GAPDH assay, Kinase-Glo luminescence; Potency, µM (titrated, usually from 57.5 µM), hits mostly inhibitors; 500 compounds, 79% hits; AID 686980; further: nearly all actives have a fitted effect of over 65% in size
Pol iota confirm: Human Pol iota inhibitor confirmatory assay | shares compounds with Pol kappa inh-1 | Pol iota primer extension, TAMRA/BHQ fluorescence | Potency, µM, hits mostly inhibitors | 1,500 compounds, 77% hits | AID 720496
Pol kappa inh-2: confirmation of human DNA polymerase kappa inhibitors | purified Pol-kappa, fluorescent strand-displacement substrate | shares compounds with Pol eta inh-1 | AID 720501 | Potency, µM, most hits filed as inhibitors | 920 compounds, 76% hits
Pol eta inh-2: confirmation of human DNA polymerase eta inhibitors | shares compounds with Pol eta inh-1 | Pol eta primer extension, TAMRA/BHQ fluorescence, 10 min | Potency, µM, most hits filed as inhibitors | 2,600 compounds, 64% hits
Numbers stand for hits; . = inactive; ? = inconclusive; / = no result shown; [ ] = dose if it differs, or a comment. Unless noted, the call rests on the fitted dose curve; in most records, active means well fitted curve in the direction sought with a large enough effect; inconclusive means small, poorly fitted or top-dose-only effect, or another doubt; inactive means no such curve, though single readings can be large; an effect the other way counts as inactive or inconclusive.

SMILES	FEN1 inhibitor	POLI inh	POLB inh	Pol kappa inh-1	PI5P4Ka inh	Pol eta inh-1	TbPGK inh	Pol iota confirm	others
COc1ccc(/C=N/Nc2nncc3ccccc23)cc1	.	.	.	.	.	.	18µM	/
CSc1ccc(/C=C2\C=C(C(O)c3ccc(SC)cc3)c3ccccc32)cc1 (stereo unspecified)	.	.	/	.	/	/	/	/
COc1ccc(NC(=O)CSc2nc3cc(OC)c(OC)cc3c3nc(-c4ccccc4)nn23)cc1Cl	.	.	.	.	/	.	/	/
COC(=O)c1sccc1NC(=O)Nc1ccc(F)cc1	.	.	.	.	.	.	13µM	/
O=C1NC(=O)/C(=C/c2cccc3ccccc23)S1	.	?	.	.	.	.	/	/
CCc1cc(C(=O)N=Nc2c(O)[nH]c3ccc([N+](=O)[O-])cc23)c2ccccc2n1	?	?	32µM	?	.	50µM	/	?	Pol eta inh-2=76
CCC(=O)OCC(=O)[C@@]1(OC(=O)CC)[C@H](C)C[C@@H]2[C@@H]3[C@H]([C@@H](O)C[C@@]21C)[C@]1(C)C=CC(=O)C=C1C[C@@H]3Cl	/	/	/	.[12 µM]	/	/	/	/
Oc1ccc(NCc2ccccc2OCc2ccc(Cl)cc2)cc1	.	?	?	?	/	.	/	/	Pol eta inh-2=?
CSc1snnc1-c1ccccc1	.	.	.	.	.	.	/	/
CC(C)c1cnc2c(c1SCC(=O)N1CCCCC1)c(=O)n(C)c(=O)n2C	.	?	.	.	/	.	/	/
O=C(N/C=C/c1ccco1)OCc1ccccc1	.	?	?	.	.	?	/	/	Pol eta inh-2=?
COc1ccc(OC)c(N/C=C/C(=O)c2ccccc2)c1	.	.	.	.	.	.	18µM	/
Cc1ccc(CNC(=O)COC(=O)c2ccc(S(=O)(=O)N(C)C)cc2)cc1	.	.	.	.	.	.	/	/
O=C1Nc2ccccc2SC(c2ccccc2)C1O (stereo unspecified)	?	?	22µM	79µM	-82	2.8µM	/	/	Pol eta inh-2=?
CCN1/C(=C/c2cc[n+](CCCS(=O)(=O)[O-])c3ccccc23)Sc2ccccc21	?	?	?	.	.	.	/	/
CC(=O)c1ccc(NC(=O)CSc2nccn2C2CCCC2)cc1	.	.	.	.	/	.	/	/
C=CCN1C(=O)/C(=C\C=C2\N(C)c3ccccc3C2(C)C)SC1=S	?	?	?	.	.	?	/	/
C/C(N)=C(/C#N)C(=O)CSc1nnc(NC(C)C)s1	35µM	?	.	?	/	28µM	/	67	Pol eta inh-2=67
Cn1c(C(=O)NC2CCCCC2)cc2sccc21	.	.	.	.	/	.	?	/
O=C(/C=C/c1ccco1)c1ccc(NC(=O)C23CC4CC(CC(C4)C2)C3)cc1	?	?	7.1µM	?	-77	10µM	/	/	Pol eta inh-2=?
Oc1ccc(/C=N/Nc2ncnc3c2ncn3Cc2ccccc2)cc1O	.	2.24µM	3.55µM	?	?	3.16µM	/	/	Pol eta inh-2=47.8
COc1ccc(/C=C/c2nccc3c2[nH]c2ccccc23)cc1	.	.	/	.	/	/	/	/
N#CNc1nc(O)cc(=O)[nH]1	?	?	.	79µM	-78	?	?	/
Cc1ccc(-c2nn3cnnc3s2)cc1NC(=O)c1ccc(-c2cccc(Cl)c2)o1	/	/	/	/	/	/	/	27	Pol kappa inh-2=?;Pol eta inh-2=76
Cc1ccccc1NC(=O)C1Cc2ccccc2C(=O)O1 (stereo unspecified)	.	.	.	.	.	.	/	/
SMILES	FEN1 inhibitor	POLI inh	POLB inh	Pol kappa inh-1	PI5P4Ka inh	Pol eta inh-1	TbPGK inh	Pol iota confirm	others
CCN(CC)CCC=C(c1cccs1)c1cccs1	.	?	/	?	.	.	/	/
O=C(Cn1ncc2c3ccccc3n(Cc3ccccc3)c2c1=O)NCCc1ccc(Cl)cc1	.	.	.	.	/	.	/	/
O=C1C(C=Nc2ccccc2)=C(O)c2ccccc21	.	.	.	.	.	.	/	/
O=C(c1ccc2c3n(nc2c1)-c1ccccc1CO3)N1CCCCC1	.	.	.	.	.	.	9.2µM	/
Cc1ccc(C)c(N2CCN(C(=O)Cn3ncc4c(=O)oc5ccccc5c43)CC2)c1	.	.	.	.	/	.	/	/
O=C(Nc1ccc2c(c1)OCCO2)c1coc2ccccc2c1=O	.	.	.	.	.	?	4.1µM	/
O=C(NCCc1csc(-c2cccnc2)n1)c1ccccc1Br	.	.	.	.	.	.	/	/
COc1ccc(NC(=O)N/C=C/c2ccco2)cc1	.	?	25.1µM	?	.	44.7µM	/	/	Pol eta inh-2=?
O=C(CSc1nc2ccccc2o1)N/N=C/c1ccc(O)c(O)c1	?	2.5µM	?	7.1µM	-89	3.5µM	3.3µM	17	Pol kappa inh-2=8.4;Pol eta inh-2=12
O=C(Cc1ccc(Br)cc1)Nc1ncc([N+](=O)[O-])s1	.	?	?	.	?	?	/	/	Pol kappa inh-2=?;Pol eta inh-2=?
Cc1ccc(S(=O)(=O)NCCSCc2ccco2)cc1	.	.	.	.	.	.	/	/
CCCCC1C(=O)CC[C@H]2[C@@H]1CC(=O)[C@@H]2C/C=C\CCCC(=O)O (stereo partly specified)	.	?	.	.	.	?	/	/	Pol eta inh-2=?
COc1ccc(N/C=C2\CCc3ccccc3C2=O)cc1	.	.	.	.	?	.	16µM	/
O=C(N/N=C/c1ccc(O)c(O)c1)N/N=C/c1ccc(O)c(O)c1	2.5µM	0.89µM	0.32µM	0.79µM	-69	0.71µM	1.2µM	3	Pol kappa inh-2=2.1;Pol eta inh-2=6
COc1cc(/C=C2/C(=O)NN(c3ccc(C)c(Cl)c3)C2=O)cc([N+](=O)[O-])c1O	?	.	35µM	.	-67	28µM	/	/	Pol eta inh-2=85
CCOc1ccccc1NS(=O)(=O)c1cnc(N)nc1	.	.	.	.	/	.	/	/
CC1=C/C(=C(/c2cc(C)c(O)c(Br)c2)c2ccccc2S(=O)(=O)O)C=C(Br)C1=O	?	?	.	?	-65	35µM	18µM	/
BrC(=C\c1ccccc1)/C=N/Nc1ccc2nncn2n1	?	?	?	.	.	50µM	/	34
CC(C)=CCc1cc(-c2oc3cc(O)cc(O)c3c(=O)c2O)ccc1O	.	?	/	.	-55	?	.	/
Cc1ccc(O)c(N=Nc2ccccc2)n1	.	.	.	.	-78	.	15µM	/
Cc1cc(/C=C2\SC(=S)NC2=O)c(C)[nH]1	.	20µM	22µM	79µM	-77	20µM	/	?	Pol eta inh-2=76
O=C(Nc1cccc(F)c1)C1CCCN1C(=O)OCc1ccccc1 (stereo unspecified)	.	.	.	.	.	.	/	/
O=S(O)CO	/	/	/	.	/	/	/	/
NNc1nc2c(Cl)c(Cl)ccc2s1	?	14µM	?	?	?	?	?	67
COc1cc(/C=C(\C#N)C(=O)c2ccc(O)c(O)c2)cc(I)c1O	3.5µM	0.89µM	0.6µM	0.42µM	-85	0.89µM	3.7µM	6.7	Pol kappa inh-2=2.4;Pol eta inh-2=5.4
CCC(C(=O)NCCc1ccccc1)n1nc(C)c2sc3ccccc3c2c1=O (stereo unspecified)	.	.	?	.	/	.	/	/
